Assay outcomes as filed in PubChem BioAssay.
MITF inh: inhibitors of human MITF; O75030; AlphaScreen MITF homodimerization, bead proximity signal; inhibition, % at 2.6 µM; 0.91% of 650,000 active; AID 1259374; in the data active means inhibition above about 50%;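 further: 0% = vehicle wells with protein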
TEAD-YAP inh: TEAD-YAP interaction inhibition; HEK-TIYL cells, TEAD-Gal4/YAP UAS-luciferase luminescence; 1.4% of 640,000 active; inhibition, % at 9.12 µM; AID 1259422; in the data active means inhibition above about 32%;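 further: 0% = median of test compound wells and 100% = reference inhibitor wells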
GPR151 ag: activates the human receptor GPR151; Q8TDV0; PathHunter beta-arrestin GPR151 cells, luminescence; activation, % at 11.2 µM; 1% of 650,000 active; in the data active means activation above about 4.9%;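 further: 0% = median of compound wells and 100% = cells with positive control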
FBW7 act: activators of human E3 ligase FBW7. AID 1259310. AlphaScreen FBW7–phospho-cyclin E peptide binding, activator screen. normalized activity (activation), % at 26.1 µM. Q969H0. 0.13% of 650,000 active; in the data active means normalized activity above about 1.9%;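 further: purified mutant Fbw7 with reduced substrate affinity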
The depositor's hits bear a star. In the library only some 3.5% were active in any assay of this set; here they are far more common.

How did CC1CCc2c(sc3c2c2ncnn2c2n[nH]c(=S)n32)C1 (stereo unspecified) do in these assays?
MITF inh: -5; TEAD-YAP inh: 10; GPR151 ag: 2; FBW7 act: 0

What do the screens show for `COc1cccc(/C=N/NC(=O)c2cc(-c3cccc([N+](=O)[O-])c3)n[nH]2)c1O`?
MITF inh: 11; TEAD-YAP inh: 72*; GPR151 ag: 0; FBW7 act: 0

What do the screens show for `COc1ccc(NC(=O)c2cc([N+](=O)[O-])ccc2Cl)cc1`?
MITF inh: 4; TEAD-YAP inh: 34*; GPR151 ag: 1; FBW7 act: 0

How did CCC(Sc1nc2ccccc2c(=O)n1CCc1ccc(OC)c(OC)c1)C(=O)N1CCOCC1 (stereo unspecified) do in these assays?
MITF inh: 11; TEAD-YAP inh: 11; GPR151 ag: -1; FBW7 act: 0

What do the screens show for `CCn1c(Cc2ccccc2)nnc1SCC(=O)Nc1cc(C)on1`?
MITF inh: 4; TEAD-YAP inh: 4; GPR151 ag: -1; FBW7 act: 0

What do the screens show for `Cc1c(C(=O)NC(C)C)sc2ncnc(N3CCN(c4ccccc4)CC3)c12`?
MITF inh: 18; TEAD-YAP inh: 2; GPR151 ag: 1; FBW7 act: 2.1*

What do the screens show for `O=C(NCCOc1cccnc1)c1ccc(-n2cc(NC(=O)c3ccoc3)cn2)cc1`?
MITF inh: -10; TEAD-YAP inh: 52*; GPR151 ag: -1; FBW7 act: 0

What do the screens show for `Cc1sc2ncn(CC(=O)NCCN(C)C)c(=O)c2c1S(=O)(=O)N1CCOCC1`?
MITF inh: -7; TEAD-YAP inh: -5; GPR151 ag: 0; FBW7 act: 0

Results for O=[N+]([O-])c1cccc(CSc2ccc3nnc(-c4ccccn4)n3n2)c1 ?
MITF inh: 16; TEAD-YAP inh: -6; GPR151 ag: -1; FBW7 act: -1

Results for COc1cccc(Oc2c(C)oc3cc(OS(C)(=O)=O)ccc3c2=O)c1 ?
MITF inh: -4; TEAD-YAP inh: 44*; GPR151 ag: 1; FBW7 act: 0

Results for CCOC(=O)C1=C(C)NC(=O)NC1c1ccc(OCc2ccccc2)cc1 (stereo unspecified) ?
MITF inh: 3; TEAD-YAP inh: -17; GPR151 ag: -1; FBW7 act: 0

Results for CCOC(=O)N1CCN(C(=S)Nc2ccsc2C(=O)OC)CC1 ?
MITF inh: 12; TEAD-YAP inh: 4; GPR151 ag: -1; FBW7 act: 0

How did Cc1ccc(NC(=O)c2ccc(Cl)cc2[N+](=O)[O-])nc1 do in these assays?
MITF inh: 13; TEAD-YAP inh: 41*; GPR151 ag: 0; FBW7 act: 0

Results for COc1cccc(-c2ccc3nnc(SCC(=O)N4CCN(c5ccccc5)CC4)n3n2)c1 ?
MITF inh: 13; TEAD-YAP inh: 33*; GPR151 ag: -1; FBW7 act: 1

What do the screens show for `C=C1C(=O)O[C@H](CCCCCCCC)[C@H]1C(=O)O`?
MITF inh: 16; GPR151 ag: -1

What do the screens show for `Cc1csc(NC(=O)CN2CCC(c3ccncc3)CC2)n1`?
MITF inh: 3; TEAD-YAP inh: 45*; GPR151 ag: 0; FBW7 act: 0

How did N#Cc1ccc(/C=N/NC(=O)c2cc(O)cc(O)c2)cc1 do in these assays?
MITF inh: 0; TEAD-YAP inh: 33*; GPR151 ag: 2; FBW7 act: 0

What do the screens show for `COc1ccc(-c2c(C)nn3c(NCCCN(C)C)cc(C)nc23)cc1`?
MITF inh: 20; TEAD-YAP inh: 1; GPR151 ag: 0; FBW7 act: 3.4*

What do the screens show for `O=C(CSc1nc2sc3c(c2c(=O)n1-c1ccccc1)CCCC3)NC1CCCCC1`?
MITF inh: -11; TEAD-YAP inh: -12; GPR151 ag: 0; FBW7 act: 0

Results for CCOc1ccccc1-n1c(O)c(/C=C2\C=CC=N2)c(=O)[nH]c1=O ?
MITF inh: 13; TEAD-YAP inh: 24; GPR151 ag: 0; FBW7 act: 0

What do the screens show for `O=C(c1cc(COc2cccc3cnccc23)on1)N1CCCC(CCCO)C1` (stereo unspecified)?
MITF inh: 10; TEAD-YAP inh: 65*; GPR151 ag: 0; FBW7 act: 0

What do the screens show for `Cc1cc(C)cc(Oc2nc3c(C)cccn3c(=O)c2/C=C(\C#N)C(=O)N2CCOCC2)c1`?
MITF inh: 8; TEAD-YAP inh: 37*; GPR151 ag: 4; FBW7 act: 0

Results for CCc1cccc(OCC(O)CNCCc2ccccc2)c1 (stereo unspecified) ?
MITF inh: 22; TEAD-YAP inh: 8; GPR151 ag: 3; FBW7 act: 0

What do the screens show for `Cc1cc(C)c2c(c1)Cc1cc3ccccc3nc1-2`?
MITF inh: 5; TEAD-YAP inh: -15; GPR151 ag: 1; FBW7 act: 0

Results for Cc1ccc2oc(Cc3ccccc3)nc2c1 ?
MITF inh: 20; TEAD-YAP inh: 47*; GPR151 ag: -2; FBW7 act: 0

Results for Cc1csc(N/N=C/c2ccc(C(F)(F)F)cc2)n1 ?
MITF inh: 10; TEAD-YAP inh: 1; GPR151 ag: -1; FBW7 act: 0

Results for COc1ccc(CNc2ccc(C(=O)Nc3cccc(OC)c3)cc2[N+](=O)[O-])cc1 ?
MITF inh: 5; TEAD-YAP inh: 52*; GPR151 ag: -1; FBW7 act: 0

What do the screens show for `O=c1[nH]c(=O)n(-c2ccccc2F)c(O)c1/C=C1\C=CC=N1`?
MITF inh: 13; TEAD-YAP inh: 57*; GPR151 ag: 0; FBW7 act: 0

Results for O=C(NCCCO)/C(=C/c1ccncc1)NC(=O)c1ccccc1 ?
MITF inh: -11; TEAD-YAP inh: 0; GPR151 ag: -1; FBW7 act: 0

How did CC(C)(CO)NC(=O)c1cc(-c2ccc(Cl)cc2Cl)on1 do in these assays?
MITF inh: -15; TEAD-YAP inh: 48*; GPR151 ag: -1; FBW7 act: 0

What do the screens show for `c1ccc(N2CCN(Cc3cccc4ccccc34)CC2)nc1`?
MITF inh: 2; TEAD-YAP inh: -2; GPR151 ag: 1; FBW7 act: 0

Results for c1ccc(CN2CCC(NCc3ccc(N4CCOCC4)cc3)CC2)cc1 ?
MITF inh: 68*; TEAD-YAP inh: -6; GPR151 ag: 1; FBW7 act: 0

What do the screens show for `Brc1ccc(-c2ccc(C3CCCCC3)cn2)cc1`?
MITF inh: 6; TEAD-YAP inh: 63*; GPR151 ag: 1; FBW7 act: 0

How did Cc1ccn2cc(-c3cccc(Cl)c3)nc2c1 do in these assays?
MITF inh: 18; TEAD-YAP inh: -29; GPR151 ag: -7; FBW7 act: 0

What do the screens show for `COc1ccc(C2CC(=O)n3c(nc4ccccc43)S2)cc1` (stereo unspecified)?
MITF inh: -11; TEAD-YAP inh: 80*; GPR151 ag: 2; FBW7 act: 0

How did CCCc1ccc(Oc2c(C(F)(F)F)oc3cc(OC(C)=O)ccc3c2=O)cc1 do in these assays?
MITF inh: 10; TEAD-YAP inh: 83*; GPR151 ag: -3; FBW7 act: 0

What do the screens show for `CC(Cc1cnccn1)NC(=O)CCc1nnc(CCC2CCCCC2)o1` (stereo unspecified)?
MITF inh: 2; TEAD-YAP inh: 4; GPR151 ag: 2; FBW7 act: 0

What do the screens show for `O=c1oc2ccc(Br)cc2cc1-c1csc(-c2ccc(Cl)cc2)n1`?
MITF inh: 7; TEAD-YAP inh: 1; GPR151 ag: 2; FBW7 act: 0
